Results: PubChem BioAssay AID651650 (Sanford-Burnham Center for Chemical Genomics, 2012)

molecular target: Neuropilin-1 (Homo sapiens) (UniProt O14786); experiment: NRP-1 b1b2 CendR peptide binding inhibitors, dose response, biochemical, FP and AlphaScreen panel (AID 651650); conditions: NRP-1 b1b2 / RPARPAR peptide binding, FP or AlphaScreen; run 1, at 100 µM (top of the series)
Sequence (O14786 whole entry, looked up): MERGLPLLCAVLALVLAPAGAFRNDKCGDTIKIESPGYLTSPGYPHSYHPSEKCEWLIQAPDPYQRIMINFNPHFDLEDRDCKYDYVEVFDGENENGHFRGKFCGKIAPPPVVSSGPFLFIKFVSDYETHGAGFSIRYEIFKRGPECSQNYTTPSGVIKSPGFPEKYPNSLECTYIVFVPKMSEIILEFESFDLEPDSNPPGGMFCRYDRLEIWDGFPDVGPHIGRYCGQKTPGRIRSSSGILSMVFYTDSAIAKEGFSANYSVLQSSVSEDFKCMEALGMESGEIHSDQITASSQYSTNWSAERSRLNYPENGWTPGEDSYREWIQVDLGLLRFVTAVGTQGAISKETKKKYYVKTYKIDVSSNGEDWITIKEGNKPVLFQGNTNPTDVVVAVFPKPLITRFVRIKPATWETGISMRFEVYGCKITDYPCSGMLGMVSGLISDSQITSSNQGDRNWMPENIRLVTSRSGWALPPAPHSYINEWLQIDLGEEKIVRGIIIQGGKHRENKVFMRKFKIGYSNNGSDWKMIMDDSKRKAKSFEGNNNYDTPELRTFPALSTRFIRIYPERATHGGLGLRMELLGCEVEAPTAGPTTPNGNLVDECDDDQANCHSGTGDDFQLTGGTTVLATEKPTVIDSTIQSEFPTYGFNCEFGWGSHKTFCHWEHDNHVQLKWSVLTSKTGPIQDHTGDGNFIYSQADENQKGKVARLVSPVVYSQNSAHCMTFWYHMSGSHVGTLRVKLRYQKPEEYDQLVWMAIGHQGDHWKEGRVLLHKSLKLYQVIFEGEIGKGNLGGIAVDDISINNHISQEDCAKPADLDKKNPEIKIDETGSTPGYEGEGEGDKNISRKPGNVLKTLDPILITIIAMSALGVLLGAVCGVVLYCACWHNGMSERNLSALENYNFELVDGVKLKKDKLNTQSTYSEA

SMILES	inhibition [%]
COC(=O)n1c(=O)oc2ccccc21	50
O=C(Nc1ccc(N2CCOCC2)cc1)c1cc(-n2cnnc2)ccc1Cl	55
CN(C)/C=C/c1c([N+](=O)[O-])c2ccc(O)cc2n1-c1ccccc1	39.4
CCOC(=O)[C@]12CCCC=C1N(CCC1=CCCCC1)C(=O)[C@H](CC(=O)NCC13CC4CC(CC(C4)C1)C3)C2	20.7
CC(C)(C)OC(=O)NCc1ccc(CNC(=O)c2nc[nH]c2C(=O)N2CCN(C(=O)OC(C)(C)C)CC2)cc1	16.3
CC(C)(C)OC(=O)N1CCC(NC(=O)c2nc[nH]c2C(=O)N2CCc3ccccc3C2)CC1	25.2
COc1ccc(Cn2c(C3CC3)nc3ccc(NC(=O)c4cccnc4)cc3c2=O)cc1	88.1
C=C1CCN([C@@H](CC(C)C)C(=O)NCCC(C)C)S(=O)(=O)c2ccccc21	35.9
O=C(Nc1ccc(F)cc1)c1cc(S(=O)(=O)Nc2ccc(F)cc2)cs1	2.95
COc1c2ccc(C(=O)NCc3cc(C(F)(F)F)cc(C(F)(F)F)c3)cc2nn1C	38.2
Cc1nc2c(OCCC3CCCCC3)cccn2c1N(C)C(=O)CCC1CCCC1	23.2
O=C(NNc1ncnc2c1cnn2-c1ccc(F)cc1)c1ccco1	25.9
COC(=O)Cc1ccc(NC(=S)NCCCO)cc1	49.7
CC(Nc1ccc2ccccc2c1)C(=O)N/N=C/c1ccncc1 (centres undefined)	45.8
COc1ccc(Cl)cc1NC(=O)C(C)N1CCc2ccccc21 (centres undefined)	82.6
O=C(c1ncn(Cc2ccccc2)c1C(=O)N1CCc2ccccc2C1)N1CCc2ccccc2C1	23
Cc1cc(C)n2c(SCC(=O)Nc3cccc(S(N)(=O)=O)c3)nnc2n1	-5.38
COc1ccc2c(c1)N(C)/C(=C1/SC(=NCc3ccccc3)N(c3ccccc3)C1=O)S2	36.5
CC(=O)c1ccc(OCC(=O)Nc2nnc(C3CC3)s2)cc1	-27.1
O=c1oc(Nc2ccccc2F)nc2ccccc12	25.1

SMILES	inhibition [%]
O=C1CSC(c2cn(-c3ccccc3)nc2-c2cccs2)N1CC1CCCO1 (centres undefined)	73.3
CC(O)(c1cccnc1)c1nc(/C=C/c2ccccc2)cs1 (centres undefined)	42.6
COc1ccc(-c2noc(CN(C(=O)c3ccc4c(c3)OCO4)C(C)C)n2)cc1	27.6
Cc1ccc(NC(=O)COc2ncnc3c(Cl)cc(Cl)cc23)cc1[N+](=O)[O-]	-2.85
CC(C)(C)OC(=O)N1CCN(C(=O)c2[nH]cnc2C(=O)NCc2ccccc2)CC1	34.4
CCc1cc(C(=O)OC)c(NC(=O)c2ccoc2C)s1	41.2
O=C(Nc1cccc2c1CCCC2)c1cc(C2CCCCN2C(=O)CCCc2ccccc2)on1 (centres undefined)	-15
Cc1nn(-c2ccccc2)c(C)c1C(=O)OCC(=O)Nc1ccccc1	20.2
Nc1ccc(C#Cc2c(-c3ccsc3)oc3ccc(N4CCOCC4)cc23)cc1	28.3
COc1cccc(NC(=O)CSc2nc(O)c(C)c(=O)n2-c2ccc(C)cc2)c1	84.9
O=C(O)C1CCN(C(=O)c2ccc(Cl)cc2)CC1	32
C=CCn1c(SCC(=O)Nc2ncc(Cc3ccc(Br)cc3)s2)nnc1-c1ccncc1	42
COCc1cccc(-c2csc(C(C)(O)c3ccccc3)n2)c1 (centres undefined)	25.6
CC(=O)N1CCSc2ccc(S(=O)(=O)Nc3ccc(C)cc3)cc21	47.7
FC(F)(F)c1cc(C(F)(F)F)c2ccc(Oc3ccccc3)nc2n1	22.5
CCOC(=O)C1(Cc2cccc(F)c2)CCN(Cc2ccon2)CC1	61.1
CN(c1ccc(OCC(=O)OCC(=O)Nc2ccc([N+](=O)[O-])cc2)cc1)S(=O)(=O)c1cccs1	58.7
CC(=O)OC[C@@H]1CN(Cc2cccc(C(F)(F)F)c2)C[C@H](n2cnc3c(NCc4ccco4)ncnc32)O1	54.5
COC(=O)C[C@H]1c2cc(F)ccc2S(=O)(=O)N1C(C)C	29.9
